Measurements: PubChem BioAssay
Active and inactive are the calls of the source.

Experiments:
[1] = system: Human papillomavirus type 1a protein E7 (residues 44-93); assay: small molecules binding HPV E7 44-93 – biochemical, small-molecule microarray, residues 44-93, 635 nm fluorescence, primary screen (AID 1108); conditions: fluorescence 635 nm, higher = more signal;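 note: E7 fragment applied at 1 µg/mL in TBST for 1 h at 4 C; score combines spot fluorescence with its signal to noise ratio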
[2] = hepatitis C replication reporter changes, two-sided – Huh7 cells, luciferase reporter, HCV replication inhibitor project, primary screen (AID 1109); conditions: Huh7 HCV replicon luciferase reporter, 48 h; higher = more signal;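 note: huh7 hepatoma cells harbouring a luciferase neomycin HCV replicon reporter; luciferase luminescence as measure of HCV replicon replication; test concentration not given here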
[3] = biological target: Left-right determination factor 2 (Homo sapiens) (UniProt O00292); assay: small molecules binding LEFTY2 protein – biochemical, small-molecule microarray, 635 nm fluorescence scan, primary screen (AID 1110); conditions: higher = more signal
[4] = biological target: Calmodulin-1 (Homo sapiens) (UniProt P0DP23); assay: small molecules binding calmodulin-1 with EGTA – biochemical, small-molecule microarray, Cy5-labelled CALM1, profiling panel (AID 1111); conditions: Cy5-CALM1 binding fluorescence, higher = more signal;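 note: labelled calmodulin applied in Tris saline Tween buffer holding calcium plus EGTA and DTT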
[5] = biological target: Calmodulin-1 (Homo sapiens) (UniProt P0DP23); assay: small molecules binding Ca-loaded calmodulin-1 – biochemical, small-molecule microarray, Cy5-labelled CALM1, plus calcium, artefact control for SMM control-protein annotation, profiling panel (AID 1112); conditions: Cy5-CALM1 binding fluorescence, higher = more signal;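 note: score merges spot fluorescence with signal to noise from triplicate slides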
[6] = probe aWnt5a binding to arrayed compounds – biochemical, biotinylated probe, 635/667 nm fluorescence, primary screen (AID 1113); conditions: small-molecule microarray, higher = more signal;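 note: score merges 667 nm fluorescence intensity with signal-to-noise per printed feature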
[7] = probe aShh binding to arrayed compounds – biochemical, biotinylated probe, 635/667 nm fluorescence, primary screen (AID 1114); conditions: small-molecule microarray, higher = more signal;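 note: probe is biotin-labelled aShh protein from a stem cell growth factor screen; measures binding of labelled protein to compounds printed on the slide; score merges feature fluorescence at 667 nm with signal-to-noise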
[8] = probe aNog binding to arrayed compounds – biochemical, biotinylated probe, 635/667 nm fluorescence, primary screen (AID 1115); conditions: small-molecule microarray, higher = more signal;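 note: probe is biotinylated aNog protein used at 0.15 µg/mL for 1 h at 4 C; z-score combines 667 nm fluorescence of each spot with its signal to noise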
[9] = biological target: Torsin-1A-interacting protein 1 (Homo sapiens) (UniProt Q5JTV8); assay: compound microarray binding of lysate hLAP1 – cell lysate, small-molecule microarray, COS7 lysate, 635/667 nm fluorescence, primary screen (AID 1116); conditions: 635 nm fluorescence, higher = more signal
[10] = biological target: Alpha-bungarotoxin (Bungarus multicinctus) (UniProt P60615); assay: compounds binding labelled alpha-BTX control protein – biochemical, small-molecule microarray, Alexa647 label, 635/667 nm fluorescence, artefact control for SMM control protein annotation, profiling panel (AID 1117); conditions: alpha-BTX-A647 binding fluorescence, higher = more signal
Albumin (Bos taurus) = Albumin (Bos taurus) (UniProt P02769); assay: compounds binding labelled BSA control protein – biochemical, small-molecule microarray, Alexa647 label, 635/667 nm fluorescence, artefact control for SMM control protein annotation, profiling panel (AID 1118); conditions: BSA-A647 binding, fluorescence 635 nm, higher = more signal;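 note: score merges 667 nm emission intensity and signal-to-noise per printed compound spot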
[11] = probe aXIP binding to arrayed compounds – biochemical, NeuroSMM set, 635/667 nm fluorescence, primary screen (AID 1119); conditions: small-molecule microarray, higher = more signal, called active from +8 up or from −8 down;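 note: probe is the protein aXip251-270 applied at 1 µg/mL to compound-printed slides; binding of probe to printed compounds measured as 667 nm fluorescence plus signal to noise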
[12] = probe aNOTCH3 binding on compound microarray – biochemical, small-molecule microarray, 635/667 nm fluorescence, primary screen (AID 1120); conditions: higher = more signal;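 note: probe is a biotin-tagged antibody raised against NOTCH3 rather than NOTCH3 protein; score merges spot fluorescence near 667 nm with spot signal to noise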
[13] = probe aNOTCH2 binding on compound microarray – biochemical, small-molecule microarray, 635/667 nm fluorescence, primary screen (AID 1121); conditions: higher = more signal;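 note: score merges feature fluorescence read at 667 nm with its signal to noise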
[14] = biological target: Carbonic anhydrase 2 (Homo sapiens) (UniProt P00918); assay: compounds binding carbonic anhydrase 2 – biochemical, small-molecule microarray, Alexa647-labelled CAII, profiling panel (AID 1122); conditions: CAII-A647 binding fluorescence, higher = more signal
[15] = COS7 lysate on small-molecule microarray, probe aHis, 635 nm (AID 1123); conditions: COS7 cell lysate, fluorescence, higher = more signal;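 note: z-score combines 667nm fluorescence intensity with signal-to-noise per printed compound spot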
[16] = probe aLAP1 signal on lysate-treated microarray – cell lysate, small-molecule microarray, COS7 lysate, primary screen (AID 1124); conditions: probe aLAP1, fluorescence, higher = more signal;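 note: lysate comes from COS7 cells expressing LAP1 and is applied at 0.3 µg/mL; score merges spot fluorescence near 667 nm with signal-to-noise over triplicate slides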
Sam68 (KHDRBS1) = assay: compounds binding KHDRBS1 protein – biochemical, small-molecule microarray, 635 nm fluorescence, primary screen (AID 1125); conditions: higher = more signal;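 note: score merges 667 nm channel intensity with signal to noise over triplicate slides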
[17] = system: Chordin-like protein 2 (CHRDL2); assay: compounds binding chordin-like 2 – biochemical, small-molecule microarray, 635 nm fluorescence, primary screen (AID 1126); conditions: fluorescence 635 nm, higher = more signal;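 note: printed compound slides probed with Chrdl2 protein at 4 µg/mL for 1 h at 4 C; score merges 667 nm emission intensity with signal to noise over three replicate slides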
[18] = biological target: Concanavalin-A (Canavalia ensiformis) (UniProt P02866); assay: compounds binding concanavalin A lectin – biochemical, small-molecule microarray, Alexa647 label, 635 nm, artefact control for SMM control protein annotation, primary screen (AID 1127); conditions: ConA-A647 binding fluorescence, higher = more signal;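 note: z combines 667 nm emission intensity with signal-to-noise across three replicate slides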
Chain of Concanavalin-A (Canavalia ensiformis) (P02866 whole entry, looked up): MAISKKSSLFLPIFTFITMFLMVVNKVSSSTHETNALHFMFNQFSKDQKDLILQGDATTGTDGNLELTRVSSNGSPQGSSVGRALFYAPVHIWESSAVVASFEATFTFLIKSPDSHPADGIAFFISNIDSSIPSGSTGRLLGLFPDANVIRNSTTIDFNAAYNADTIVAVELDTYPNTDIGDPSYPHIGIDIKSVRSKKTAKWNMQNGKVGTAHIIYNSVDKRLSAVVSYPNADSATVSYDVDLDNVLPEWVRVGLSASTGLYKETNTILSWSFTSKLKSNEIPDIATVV

Chain of Left-right determination factor 2 (Homo sapiens) (O00292 whole entry, looked up): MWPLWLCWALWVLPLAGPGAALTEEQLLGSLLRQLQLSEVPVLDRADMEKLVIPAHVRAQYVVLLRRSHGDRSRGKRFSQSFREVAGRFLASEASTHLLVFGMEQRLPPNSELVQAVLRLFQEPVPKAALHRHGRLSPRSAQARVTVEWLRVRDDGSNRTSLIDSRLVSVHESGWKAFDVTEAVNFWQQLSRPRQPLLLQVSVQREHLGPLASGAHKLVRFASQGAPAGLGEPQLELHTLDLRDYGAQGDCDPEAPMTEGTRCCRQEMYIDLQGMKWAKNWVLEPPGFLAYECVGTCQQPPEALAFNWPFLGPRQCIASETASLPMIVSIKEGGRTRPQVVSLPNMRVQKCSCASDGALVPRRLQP
Chain of Alpha-bungarotoxin (Bungarus multicinctus) (P60615 whole entry, looked up): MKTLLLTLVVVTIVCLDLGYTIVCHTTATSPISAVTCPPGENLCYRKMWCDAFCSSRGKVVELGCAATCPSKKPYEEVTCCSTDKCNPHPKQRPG
Chain of Albumin (Bos taurus) (P02769 whole entry, looked up): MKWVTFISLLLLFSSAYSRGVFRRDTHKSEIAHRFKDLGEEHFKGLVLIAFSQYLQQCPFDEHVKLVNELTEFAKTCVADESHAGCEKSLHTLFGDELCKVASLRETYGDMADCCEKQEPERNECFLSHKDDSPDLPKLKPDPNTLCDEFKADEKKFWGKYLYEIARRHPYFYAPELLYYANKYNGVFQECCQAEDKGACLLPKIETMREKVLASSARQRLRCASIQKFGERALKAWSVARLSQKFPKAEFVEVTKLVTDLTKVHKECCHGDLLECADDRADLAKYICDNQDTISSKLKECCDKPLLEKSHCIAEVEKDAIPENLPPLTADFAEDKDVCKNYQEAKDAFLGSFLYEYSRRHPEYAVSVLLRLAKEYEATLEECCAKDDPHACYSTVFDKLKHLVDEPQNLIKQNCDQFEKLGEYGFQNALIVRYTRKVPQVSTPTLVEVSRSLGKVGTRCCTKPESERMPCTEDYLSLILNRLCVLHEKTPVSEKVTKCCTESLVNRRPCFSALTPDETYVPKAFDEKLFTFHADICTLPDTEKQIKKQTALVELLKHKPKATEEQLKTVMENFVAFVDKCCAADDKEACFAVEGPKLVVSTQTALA
Chain of Torsin-1A-interacting protein 1 (Homo sapiens) (Q5JTV8 whole entry, looked up): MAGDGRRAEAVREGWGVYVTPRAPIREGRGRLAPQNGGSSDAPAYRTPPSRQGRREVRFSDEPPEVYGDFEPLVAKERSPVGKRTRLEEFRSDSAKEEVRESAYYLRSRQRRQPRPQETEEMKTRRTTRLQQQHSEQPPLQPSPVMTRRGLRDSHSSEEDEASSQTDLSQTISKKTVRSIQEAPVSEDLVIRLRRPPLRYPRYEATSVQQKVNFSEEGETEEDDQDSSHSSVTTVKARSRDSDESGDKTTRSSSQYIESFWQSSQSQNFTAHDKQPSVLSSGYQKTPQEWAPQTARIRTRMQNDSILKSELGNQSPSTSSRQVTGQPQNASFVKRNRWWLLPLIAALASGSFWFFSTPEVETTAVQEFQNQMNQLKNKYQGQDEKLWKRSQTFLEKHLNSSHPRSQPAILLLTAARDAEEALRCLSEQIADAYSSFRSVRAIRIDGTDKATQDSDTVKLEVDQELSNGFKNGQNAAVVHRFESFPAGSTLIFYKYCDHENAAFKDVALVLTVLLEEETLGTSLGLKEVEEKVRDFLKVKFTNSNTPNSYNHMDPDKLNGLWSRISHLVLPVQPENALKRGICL

| Structure (SMILES) | composite z-score [1] | z-score [2] | composite z-score [3] | composite z-score [4] | composite z-score [5] | composite z-score [6] | composite z-score [7] | composite z-score [8] | composite z-score [9] | composite z-score [10] | composite z-score (Albumin (Bos taurus)) | composite Z-score [11] | composite z-score [12] | composite z-score [13] | composite z-score [14] | composite z-score [15] | composite z-score [16] | composite z-score (Sam68 (KHDRBS1)) | composite z-score [17] | composite z-score [18] |
| --- | --- | --- | --- | --- | --- | --- | --- | --- | --- | --- | --- | --- | --- | --- | --- | --- | --- | --- | --- | --- |
| NCCCC[C@@H]1NC(=O)[C@H]2C[C@@H](C(=O)NCc3ccc(F)cc3)[C@@H](c3cccc(OCCO)c3)N2C1=O | 1.43 | -2.1 | 1.13 | 0.986 | -0.75 | 0.0077 | -0.0119 | 0.127 | 1.92 | 0.538 | -0.364 | 0.125 (inactive) | 0.156 | -0.0995 | 0.549 | 1.46 | 0.251 | 1.3 | 1.47 | 0.701 |
| CCCCCCc1nc(-c2ccc(OC)nc2)cc2c1[Si](C(C)C)(C(C)C)OC2 | -0.611 | 1.09 | -0.147 | -0.464 | 0.0559 | -0.0643 | -0.262 | -0.0965 | -0.346 | 0.502 | -0.361 | 0.582 (inactive) | -0.0858 | -0.104 | 0.445 | -0.689 | -0.293 | -0.299 | -0.0659 | 0.502 |
| CCCCC(=C=CC[C@@H](O)c1cccc(OCCO)c1)C[C@@H](O)COCc1ccccc1 | -0.622 | -1.78 | -0.0756 | -0.613 | -0.285 | -0.096 | -0.0709 | -0.219 | 0.546 | 1.35 | 0.59 | 0.196 (inactive) | -0.158 | -0.104 | 0.441 | 0.696 | 0.117 | -0.121 | -0.598 | -0.302 |
| COCCOC(=O)N1C(=O)[C@@]2(c3cc(C#CCC(C(=O)OC)C(=O)OC)ccc31)[C@H](C(=O)N1CCCCCCC1)[C@H]1C(=O)O[C@H](c3ccccc3)[C@H](c3ccccc3)N1[C@@H]2c1ccccc1OCCO | 1.32 | -2.25 | 1.09 | 2.56 | 1.63 | 0.931 | 2.96 | 3.14 | 3.82 | 2.51 | 0.847 | 0.269 (inactive) | 1.91 | 0.689 | 0.761 | 3.14 | 1.16 | 1.29 | 1.44 | 1.06 |
| O=C1C2C=CC(C(O)c3cccc(O)c3)N(Nc3ccccc3F)C2C(=O)N1c1ccccc1 (stereo not given) | 0.623 | -2.21 | -0.31 | -0.325 | -0.607 | -0.0425 | 0.656 | -0.261 | -0.165 | -0.234 | 0.92 | -0.539 (inactive) | 0.025 | -0.141 | 0.756 | -0.0811 | -0.841 | 0.664 | -0.406 | 0.0597 |
| COCCOC(=O)N1C(=O)[C@@]2(c3cc(C#CC4(O)CCCCCC4)ccc31)[C@H](C(=O)NC[C@H](O)c1ccccc1)[C@H]1C(=O)O[C@H](c3ccccc3)[C@H](c3ccccc3)N1[C@@H]2c1ccc(O)cc1 | -0.132 | -0.68 | 0.0174 | 1.37 | -0.112 | 0.0718 | -0.0055 | -0.111 | 1.14 | 1.61 | 0.456 | -0.275 (inactive) | -0.0362 | -0.0846 | 0.618 | 1.51 | 1.42 | 1.16 | -0.112 | 1.09 |
| CCc1cccc(NC(=O)O[C@H]2[C@H](OC(=O)Nc3ccc4c(c3)OCO4)[C@H](OC(=O)Nc3ccc4c(c3)OCO4)[C@@H](OC)O[C@@H]2CO)c1 | 1.47 | -0.548 | -0.263 | 0.949 | -0.943 | -0.0087 | 0.131 | -0.312 | 0.154 | 1.18 | 0.208 | 1.31 (inactive) | 0.337 | 0.817 | 0.486 | 2.46 | -0.0378 | 1.29 | -0.0095 | 1.14 |
| COc1cc2c(cc1O)C(c1ccc(CN3CCCC3)cc1)N(Cc1ccc([N+](=O)[O-])o1)CC2 (stereo not given) | -1.17 | -1.05 | 0.313 | 0.383 | 0.958 | -0.167 | -0.193 | 0.0692 | 1.12 | 0.951 | 0.847 | 0.27 (inactive) | 0.0469 | -0.0959 | 0.91 | 0.542 | 0.774 | -0.768 | -0.881 | 0.387 |
| CC(C)C(=C=CC[C@@H](O)c1ccc(OCCO)cc1)CCO | 0.0426 | -0.283 | -0.141 | 0.236 | -0.421 | -0.18 | -0.237 | -0.178 | -0.117 | 0.441 | 0.261 | -0.488 (inactive) | -0.0259 | -0.14 | 0.601 | 0.583 | -0.178 | 0.275 | 0.184 | 0.224 |
| CN(C)CCCCNC(=O)[C@H]1C[C@H]2C(=O)N[C@@H](Cc3ccccc3)C(=O)N2[C@H]1c1cccc(OCCO)c1 | -1.49 | -0.251 | 0.0071 | -0.545 | 0.0005 | -0.217 | 0.251 | -0.338 | 0.0886 | 0.336 | -0.598 | -0.162 (inactive) | -0.199 | -0.117 | 0.627 | -0.185 | -0.507 | -1.16 | 0.739 | 0.696 |
| COCCOC(=O)N1C(=O)[C@@]2(c3cc(C#CC4(O)CCCCCC4)ccc31)[C@H](C(=O)N1CCc3cc(OC)c(OC)cc3C1)[C@H]1C(=O)O[C@H](c3ccccc3)[C@H](c3ccccc3)N1[C@@H]2c1ccc(O)cc1 | 1.02 | -1.01 | 0.729 | 0.621 | -0.394 | -0.0512 | 0.191 | -0.411 | 1.12 | 1.17 | 0.609 | 0.413 (inactive) | 0.163 | 0.0012 | 0.638 | 1.58 | 0.773 | 1.29 | 0.34 | 1.16 |
| COCCOC(=O)N1C(=O)[C@@]2(c3cc(C#CC4(O)CCCCCC4)ccc31)[C@H](c1ccc(OCCO)cc1)N1[C@H](c3ccccc3)[C@H](c3ccccc3)OC(=O)[C@H]1[C@@H]2C(=O)N1CCCCCCC1 | 1.41 | -1.94 | 0.725 | 2.18 | 1.45 | 0.716 | 1.01 | 2.62 | 2.51 | 1.89 | 0.571 | 1.12 (inactive) | 1.14 | 0.0899 | 0.357 | 2.47 | 1.02 | 1.31 | 0.744 | 1.15 |
| COc1ccc(CC[C@H](O)c2cccc(OCC(=O)OC(C)(C)C)c2)cc1 | 1.38 | -1.12 | 0.461 | 0.829 | -0.271 | 0.0181 | 0.167 | -0.216 | 1.27 | 0.737 | 0.625 | 0.0178 (inactive) | -0.0014 | -0.0876 | 0.29 | 1.34 | 0.341 | 1.33 | 0.723 | 1.2 |
| [N-]=[N+]=NCc1ccccc1C[C@]1(C(=O)O)COC(c2ccc(OCCCO)cc2)=N1 | -0.523 | -0.35 | -1.47 | 0.0347 | 1.01 | -0.15 | -0.341 | -0.277 | -1.24 | -0.711 | 0.748 | -0.496 (inactive) | -0.0525 | -0.14 | 0.805 | -0.0577 | -0.369 | -0.91 | -2.26 | -0.927 |
